The list is not random: actives were taken first. Their share in the collection is about 3.3%.
CTSL1 counter: blocks F. hepatica cathepsin L1 in PFM18AAP counter-screen | recombinant F. hepatica cathepsin L1, Z-Leu-Arg-MCA fluorescence | inhibition, % at 5.96 µM | 0.49% of 300,000 active | AID 1906;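 active = inhibition above the mean of all tested compounds plus 3 SD, set per screening campaign, cut at about 17% in these data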;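 also: 0% = plate median of test compound wells and 100% = 1 µM Z-Phe-Ala-diazomethylketone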
NRP1-CendR mod: NRP-1/CendR interaction modulation. O14786. FAM-RPARPAR peptide binding to NRP-1, fluorescence polarization. inhibition, % at 25 µM. 0.85% of 360,000 active. AID 602438;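 active = inhibition or corrected inhibition above about 18%, plus a signal ratio from 0.5 to 1.5, limit read from the data, passing the limit was not always enough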
Rpn11 inh: inhibitors of human proteasome Rpn11; O00487; human 26S proteasome, Ub4-pepOG fluorescence polarization; 20S core pre-blocked with epoxomicin; inhibition, % at 20 µM; 0.59% of 360,000 active; AID 588493;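 active = inhibition at 20 µM, scaled to each plate's controls, above about 33%, limit read from the data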
Target sequence (O00487 whole entry, looked up): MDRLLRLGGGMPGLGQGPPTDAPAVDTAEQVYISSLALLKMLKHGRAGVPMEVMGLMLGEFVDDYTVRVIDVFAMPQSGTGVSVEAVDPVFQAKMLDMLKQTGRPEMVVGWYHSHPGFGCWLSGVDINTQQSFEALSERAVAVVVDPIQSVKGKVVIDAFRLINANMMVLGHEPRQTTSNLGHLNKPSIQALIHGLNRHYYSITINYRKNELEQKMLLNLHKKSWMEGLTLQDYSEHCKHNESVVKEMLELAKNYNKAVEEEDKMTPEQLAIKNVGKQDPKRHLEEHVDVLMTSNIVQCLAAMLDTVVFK
PHOSPHO1 block: PHOSPHO1 (human) inhibition | 1.1% of 290,000 active | inhibition, % at 13.3 µM | Q8TCT1 | recombinant PHOSPHO1, absorbance phosphatase assay | AID 1565; in the data active = inhibition above about 60%
HNF4A DNA FP: change in binding of human HNF4 alpha to DNA; P41235; HNF4a-FITC DNA binding, fluorescence polarization, 1 h; activity change, % at 10 µM; 0.3% of 360,000 active; AID 1224865; in the data active = activity change above about 30%, passing the limit was not always enough
TPT1 inh: C. albicans TPT1 enzyme inhibition; recombinant caTPT1, FP RNA substrate dephosphorylation; inhibition, % at 5 µM; 0.81% of 300,000 active;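 active = inhibition above the mean of all tested compounds plus 3 SD, set per screening campaign, cut at about 24% in these data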;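 also: plate controls were DMSO alone for no effect and ferristatin control at 100 nM for full effect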
caTPT1 confirm: confirmation of Candida albicans TPT1 inhibitors; shares compounds with TPT1 inh; recombinant caTPT1, fluorescence polarization, RNase T1 coupled; inhibition, % at 5 µM; 74% of 2,400 active; AID 2149;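 active = inhibition above the primary screen limit, the mean inhibition of all tested compounds plus 3 SD, cut at about 25% in these data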
RNase T1 counter: counter-screen for TPT1 inhibitors: inhibitors of Aspergillus oryzae RNase T1. 83% of 2,400 active. inhibition, % at 5 µM. shares compounds with TPT1 inh. RNase T1 cleavage, fluorescence polarization, 1536-well;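 active = inhibition above the solvent-only control well mean plus 3 SD, limit set per screening run, cut at about 23% in these data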;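 also: plate controls were DMSO wells with enzyme for no effect and wells without RNase T1 for full effect; inhibitors block cleavage so intact labeled substrate keeps polarization high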
Target sequence (P00651 whole entry, looked up): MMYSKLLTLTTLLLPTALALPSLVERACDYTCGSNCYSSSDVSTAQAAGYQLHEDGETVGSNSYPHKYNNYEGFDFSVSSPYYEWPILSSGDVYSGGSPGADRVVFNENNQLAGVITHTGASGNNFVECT
* hit, by the source's call; nt = not tested or not shown.

SMILES | CTSL1 counter | NRP1-CendR mod | Rpn11 inh | PHOSPHO1 block | HNF4A DNA FP | TPT1 inh | caTPT1 confirm | RNase T1 counter
Nc1nc(N)c2cnnn2n1 | nt | 6 | -1 | nt | 1 | nt | nt | nt
COc1ccc([N+](=O)[O-])cc1N=Cc1c(O)n(CCc2ccccc2)c(=O)n(C(C)C)c1=O | 1 | -23 | 13 | -5 | 2 | 38* | 6 | 15
C#C[C@]1(O)[C@H](O)CC2C3CC[C@H]4C[C@@H](O)CC[C@]4(C)C3CC[C@@]21C (some centres not stated) | nt | 8 | 10 | nt | 23 | nt | nt | nt
O=C(O)c1ccc(-n2c(O)c(/C=C3\C=Nc4ccccc43)c(=O)[nH]c2=O)cc1 | 3 | -42 | 12 | 14 | -3 | 16 | nt | nt
Cn1cc(C(=O)NCc2ccccc2)c2ccccc21 | -1 | -5 | -2 | 24 | 1 | 39* | -2 | 3
Cc1ccccc1N1C(=O)CC(=O)N(c2ccccc2C)C1=O | 1 | 3 | 34 | -17 | 4 | 31* | 15 | 22*
O=C1NC(=O)N(Cc2ccccc2)C(=O)/C1=C/C=C/c1ccco1 | 7 | -252 | nt | 45 | 42* | 75* | 50* | 68*
CCC1CN1P(=O)(Oc1ccc(Cl)cc1)N1CC1CC (configuration not stated) | nt | 34* | 6 | nt | 1 | nt | nt | nt
O=C1NC(=O)N(c2ccc3c(c2)OCO3)C(=O)/C1=C/c1ccc(N2CCCCC2)o1 | 5 | -11 | nt | 11 | 163 | 132* | 146* | 142*
CC[n+]1c(-c2ccccc2)c2cc(N)ccc2c2ccc(N)cc21 | nt | 47* | -12 | nt | -37 | nt | nt | nt
COc1cc2c(cc1OC)C13CCN4CC5CCOC6CC(=O)N2C1C6C5CC43 (configuration not stated) | nt | -2 | -2 | nt | 3 | nt | nt | nt
O=C1NC(=O)N(Cc2ccc(F)cc2)C(=O)/C1=C\c1ccc(N2CCCC2)cc1 | 5 | -115 | nt | 33 | -2 | 82* | 104* | 117*
COc1ccc2ccccc2c1CNCCc1ccccc1 | -5 | -6 | -2 | 19 | -5 | 1 | nt | nt
CN1C(=O)/C(=C\N2CCc3ccccc32)C(=O)NC1=S | -2 | 1 | 19 | -2 | 1 | 9 | nt | nt
COC(=O)C1=C(c2cccc(C#N)c2)C[C@@H]2CC[C@H]1N2C(=O)NCCO | nt | 29* | 2 | nt | 2 | nt | nt | nt
COc1cc(/C=C/[N+](=O)[O-])ccc1O | 7 | 8 | -1 | -14 | 0 | -4 | nt | nt
N/C(=N\[N+](=O)[O-])N1CCN(C(=O)c2ccccn2)CC1 | 1 | -11 | -3 | 31 | -3 | 4 | nt | nt
CC(=O)c1c(O)n(-c2cccc(Cl)c2)c(=O)[nH]c1=O (tested in a mixture with another compound) | 2 | -45 | 29 | 16 | 13 | 28* | 34* | 43*
COc1ccc(-n2c(/C=C/c3ccc(O)c(OC)c3)nc3ccccc3c2=O)cc1 | 0 | -53 | nt | 27 | 12 | 45* | 57* | 67*
COc1ccccc1N1CCN(CCc2ccccc2)CC1 | -4 | 7 | -2 | 25 | 1 | -2 | nt | nt
Nc1cc(C(=O)Nc2ccccc2F)ccc1N1CC2CC(C1)c1cccc(=O)n1C2 (configuration not stated) | nt | -6 | -2 | nt | 2 | nt | nt | nt
Nc1cc2nc3ccccc3nc2cc1N | 0 | 60 | -75 | 60* | -38 | -28 | nt | nt
CCCCCCn1c(O)c(C=NCCCn2ccnc2)c(=O)[nH]c1=O | 1 | -200 | nt | 3 | 67* | 134* | 73* | 89*
COC(=O)C1=C(c2ccc(OCc3ccccc3)cc2)C[C@@H]2CC[C@H]1N2C | nt | 8 | 7 | nt | 1 | nt | nt | nt
